High-throughput results deposited in PubChem BioAssay by several laboratories.
Rows were chosen to be rich in hits. Some 4.9% of all compounds tested hit in one or more screens of this group.
HSF1 inhib – HSF1 inhibitors in luciferase reporter cells, primary screen, cell-based, NIH3T3, luminescence; NIH3T3-HGL HSE-luciferase, MG132-induced, luminescence 8 h; hits give low values; activity change, negative = inhibition, % at 7.5 µM (by protocol); 300,000 tested, 0.77% active; AID 2098, 2009;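 active = more than half of replicate wells show activity change below -50%, luminescence cut by over half; inconclusive = some wells, but at most half, below -50%; inactive = no replicate well below -50%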;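 also: luciferase reports HSF-1 transcriptional activity via heat shock element; 0% = median of DMSO wells and -100% = zero luminescence signal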
dFosB activator – activators of delta FosB homodimer, primary screen, biochemical, fluorescence polarization, TAMRA-CDK5 oligo, single point; 340,000 tested, 0.99% active; activation, % at 25 µM; AID 493131, 2011; Protein FosB (Mus musculus), P13346; purified delta FosB; percent of positive-control signal above neutral wells;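 active = mean activation above about 17%, with every replicate also reaching it, limit read from the data, passing the limit was not always enough; inconclusive = only one of the two conditions met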
Target sequence (P13346 whole entry, looked up): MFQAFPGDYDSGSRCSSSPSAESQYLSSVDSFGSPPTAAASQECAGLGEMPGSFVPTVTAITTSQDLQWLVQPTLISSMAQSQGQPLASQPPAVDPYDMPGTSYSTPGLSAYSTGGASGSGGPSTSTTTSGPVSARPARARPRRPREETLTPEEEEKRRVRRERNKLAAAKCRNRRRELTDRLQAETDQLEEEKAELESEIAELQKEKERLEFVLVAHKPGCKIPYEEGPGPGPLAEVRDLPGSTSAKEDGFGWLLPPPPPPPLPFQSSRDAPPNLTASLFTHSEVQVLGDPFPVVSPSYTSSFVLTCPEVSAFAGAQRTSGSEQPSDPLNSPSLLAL
MPTP inh – mitochondrial permeability transition pore inhibitors, primary screen, biochemical, isolated mouse mitochondria, absorbance | inhibition, % at 10 µM | 360,000 tested, 1.4% active | AID 602449, 2012 | Ca2+ swelling absorbance, 30 min;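 active = inhibition of 50% or more, scaled per plate between neutral and stimulator controls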;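 also: 0% = DMSO wells given calcium and 100% = 1 mM EGTA wells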
Platelet DG rel – inhibitors of platelet dense granule secretion, primary screen, cell-based, MLPCN, human platelets | AID 1663, 2009 | 300,000 tested, 0.22% active | inhibition, %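 (compounds screened at 7.5 µM in platelet-rich plasma)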 | human platelet-rich plasma, SFLLRN dense granule ATP release, luminescence;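 active = mean replicate score, as percent of positive control, at or above 50; inconclusive = mean below 50 but at least one replicate at or above 50; inactive = mean and every replicate below 50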
HSP90 refold inh – HSP90 inhibitors, primary screen, cell lysate, luminescence; Heat shock protein HSP 90 (rabbit reticulocyte lysate; luciferase refolding); Rabbit reticulocyte lysate, luciferase refolding luminescence, 3 h; inhibition, % at 5.6 µM; 290,000 tested, 0.91% active; AID 1789, 2009;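 active = inhibition above the screen-wide mean plus 3 SD, computed separately per campaign, cut at about 16% in these data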;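 also: 0% = DMSO wells and 100% = 60 µM geldanamycin wells; inhibitors lower the luminescence because luciferase stays unfolded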
HSF1 activator – HSF-1 activators, primary screen, NIH3T3-HGL cells, MG132 stress, luminescence, single point; NIH3T3-HGL HSF-1 luciferase reporter, 8 h; 100% = twice DMSO control signal; activation, % at 9 µM; 300,000 tested, 1.7% active;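 active = mean replicate activation of at least 50% with a set share of replicates each reaching 50%; inconclusive = only one of those two conditions met; inactive = mean below 50% and too few replicates reaching it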;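 also: 0% = median of the neutral control wells and 100% = twice that signal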
MPTP counter – fluorescence retest of MPTP screen hits in isolated mitochondria, single concentration. shares compounds with MPTP inh. membrane potential, Rhodamine 123 fluorescence. inhibition, % at 10 µM. 5,000 tested, 78% active; in the data active = inhibition above about 22%;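 also: 0% = DMSO vehicle and 100% = positive control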
MPTP swell DR – mitochondrial permeability transition pore inhibitors, dose response, biochemical, absorbance, uHTS hits; shares compounds with MPTP inh; isolated mitochondria swelling; IC50, µM; 780 tested, 58% active; in the data active = IC50 below about 20 µM
MPTP cs DR – fluorescent counter-screen in isolated mitochondria, dose response, counter-screen for MPTP inhibitor project, biochemical, fluorescence, uHTS hits; shares compounds with MPTP inh; isolated mitochondria counterscreen, fluorescence read-out; IC50, µM; 780 tested, 49% active; in the data active = IC50 below about 80 µM
Active calls of the source: *; ? = inconclusive; · = not tested or not shown.

SMILES	HSF1 inhib	dFosB activator	MPTP inh	Platelet DG rel	HSP90 refold inh	HSF1 activator	MPTP counter	others
O=C(CSc1nnnn1-c1ccccc1)Nc1ccccc1	-1	-4	0	16	0	2	·
CC(=O)c1cc2c(cc1NC(=O)Cn1nc(-c3ccc(C)cc3)ccc1=O)OCO2	0	-3	-2	0	2	9	·
COc1ccc(CC(=O)Nc2nc(OCC(F)(F)F)cnc2-c2ccc(Cl)cc2Cl)cc1	·	·	2	·	·	·	·
COC(=O)c1ccc2[nH]ccc2c1	-1	2	-2	2	-2	18	·
FC(F)Sc1ccc(NC(=S)NCc2ccccc2)cc1	1	-9	85*	0	0	14	92*
CCCCCCCCNS(=O)(=O)CCNC1CC1	·	-10	0	·	·	·	·
O=C(Nc1nnc(-c2ccccc2Cl)o1)c1nc2ccccc2s1	-3	-2	96*	30	-3	21	-9
COc1cc(-c2coc3c(C(=O)NCc4ccc(OC)c(OC)c4)cccc23)ccc1O	·	·	73*	·	·	·	58*
CCSc1nnc(NC(=O)c2cccc(S(=O)(=O)N(C)c3ccc(C)cc3)c2)s1	7	-13	72*	9	0	1	73*
COc1ccc(CCN2C(=O)CSC2=Nc2ccc(C(C)C)cc2)cc1OC	-2	-8	90*	1	1	6	94*
O=C(NCc1cccnc1)c1ccc(-c2ccc(F)c(F)c2)c2ccoc12	·	·	92*	·	·	·	84*
O=C(Nc1cc(Sc2ccccn2)cc([N+](=O)[O-])c1)c1cccc(Cl)c1	-1	-1	95*	-2	4	8	76*
COc1ccc(NS(=O)(=O)c2ccc(F)c(F)c2F)cc1S(=O)(=O)N1CCOCC1	·	0	-3	·	·	·	·
CCC(C)NS(=O)(=O)c1ccc(S(=O)(=O)N2CCCC3(CCCCC3)C2)cc1 (stereo unspecified)	2	-6	88*	-11	-3	-2	100*
CCCCCCSc1ccc([C@@H]2[C@H]3C(=O)N(CC)C(=O)[C@H]3[C@]3(C(=O)OC)CCCCN23)cc1OC	·	-3	1	·	·	·	·
CCOC(=O)c1c(NC(=O)CSc2nc3ccccc3o2)sc(C(C)=O)c1C	4	-12	101*	3	-4	8	75*
Cc1cccc(C(C)C)c1NC(=O)CN1C(=O)NC2(CCc3ccccc32)C1=O (stereo unspecified)	-5	-8	0	8	·	-8	·
CCN(CC)c1ccc(-c2sc(Nc3ccccc3)n[n+]2-c2ccc(F)cc2)cc1	11	28*	61*	8	4	18	102*
O=c1[nH][nH]c2c1[C@H](c1ccccc1)O[C@H](C1CCCCC1)C2	·	·	-3	·	·	·	·
O=C(OCc1ccccc1)N(CCCCN(CCCNCc1ccccc1)C(=O)OCc1ccccc1)CCCNCc1ccccc1	·	0	64*	·	·	·	-6
COc1ccc(NC(=O)c2ccc(NCCN3C(=O)CCC3=O)c([N+](=O)[O-])c2)cc1	0	-1	0	0	2	5	·
CCCOc1ccc(-c2nc(-c3ccc(N)cc3)cs2)cc1	5	·	·	-1	0	47	·
COc1ccc(CNC(=O)CN2C(=O)CCSc3ccc(S(=O)(=O)N4CCCC4)cc32)cc1	2	-1	0	-22	4	9	·
Fc1cccc(NC(=S)NCc2ccc(Cl)cc2)c1	20	-2	96*	2	1	14	89*
COc1cccc(CNC(=O)CCSCc2ccccc2F)c1	-4	-1	-1	2	4	8	·
SMILES	HSF1 inhib	dFosB activator	MPTP inh	Platelet DG rel	HSP90 refold inh	HSF1 activator	MPTP counter	others
Cc1cc(/C=N/n2cnnc2)c(C)n1-c1ccc(OCc2ccc(Cl)cc2Cl)cc1	-11	-8	108*	-6	1	-8	101*
COc1ccc(C(=O)OCC(=O)NCc2ccc3c(c2)OCO3)cc1S(=O)(=O)N1CCOCC1	·	-7	-1	·	·	·	·
Cc1ccc(NC(=O)CSc2ccc(Br)cc2)cc1S(=O)(=O)N1CCOCC1	16	-9	0	-9	·	-5	·
Cc1cc(-c2ccc(Cl)cc2Cl)c(C#N)c(=O)[nH]1	14	2	2	-1	-4	15	·
COc1ccc(/C=N/N2C(=O)CSC2=S)cc1	8	0	-1	3	2	-7	·
COCCNC(=O)C1(C)CCCN(C(=O)Cc2ccc3ccccc3c2)C1 (stereo unspecified)	·	·	0	·	·	·	·
N#Cc1cc2c(nc1S(=O)(=O)Cc1ccccc1)CCCC2	-3	0	-1	4	1	-13	·
O=C(NCCN1CCCC(O)C1)c1cc(COc2cccc(C(F)(F)F)c2)on1 (stereo unspecified)	·	·	0	·	·	·	·
CC(OC(=O)c1cccc(S(=O)(=O)Nc2cccc(C(F)(F)F)c2)c1)C(=O)Nc1ccc2c(c1)OCCO2 (stereo unspecified)	7	-4	67*	10	-4	23	69*
COCCNC(=O)CN1C(=O)/C(=C/c2ccccc2)Oc2ccc(C(C)(C)C)cc21	-3	-6	0	-3	-3	-7	·
CCCCCC(=O)Nc1ccc(C2C(=O)c3ccccc3C2=O)cc1	5	-8	2	-6	-3	6	·
O=C(Nc1ccc([N+](=O)[O-])cc1)/C(=C/c1cccc([N+](=O)[O-])c1)NC(=O)C1CCCCC1	·	4	98*	7	3	·	75*
COc1ccc(NC(=O)c2ccc(-c3csc(C)n3)cc2)cc1	8	4	0	-2	1	30	·
CN(Cc1ccc(F)cc1)S(=O)(=O)c1nnc(NC(=O)c2ccccc2)s1	11	9	51*	-15	-6	35	86*
N#CC(C#N)=NNc1ccc(S(=O)(=O)N2CCCCC2)cc1	4	-8	89*	-1	5	-7	91*
CC(C)C(=O)Nc1ccc(Sc2ccc(F)cc2)cc1	0	2	52*	-3	4	5	37*
O=C(Nc1ccccc1-c1nc2ccccc2[nH]1)c1ccc(S(=O)(=O)N2CCCCC2)cc1	-2	-10	50*	14	2	-5	28*
